PfHsp90 set2 – reduces growth (ATP signal) of yeast expressing P. falciparum Hsp90; S. cerevisiae expressing PfHsp90, BacTiter-Glo ATP, 48 h; yeast lacking PDR1 and PDR3 efflux regulators; inhibition, % at 9.4 µM; 310,000 compounds, 0.32% hits; AID 504621;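 active = every replicate shows inhibition above about 80%, whatever the replicate mean, limit read from the data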;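 also: 0% = DMSO neutral controls and 100% = 20 µM radicicol positive controls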
SKKanGAS inh – inhibitors of SKKanGAS S. pyogenes growth in kanamycin (SK-promoter or general growth effect); BacTiter-Glo, 6 h; inhibition, % at 7.5 µM; 300,000 compounds, 1.3% hits; AID 1662;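 active = mean replicate score, as percent of positive control median, at least 50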;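 also: strain carries kanamycin resistance gene driven by streptokinase promoter and grows in 40 µg/ml kanamycin; loss of luminescence reflects streptokinase promoter inhibition or plain growth inhibition; 0% = median of DMSO wells and 100% = positive control at its reference dose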
tim10-1 inh – inhibits growth of tim10-1 mutant yeast | AID 463190 | S. cerevisiae tim10-1 ts strain growth, BacTiter-Glo, 24 h | inhibition, % at 20 µM | 330,000 compounds, 2.2% hits;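 active = inhibition of at least 40%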;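 also: mutant grown at 25 °C; 0% = DMSO wells with yeast and 100% = wells holding no yeast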
V-ATPase pHluor – alters yeast V-ATPase proton transport. S. cerevisiae, pHLuorin cytosolic pH fluorescence. response, % at 10 µM. 350,000 compounds, 0.37% hits. AID 504577; in the data active = response mostly above about 7.3%, no sharp cut-off; inactive = mostly below about 5.4%; also: actives read high
tim23-1 inh – growth inhibitors of tim23-1 mutant yeast. S. cerevisiae tim23-1 growth, BacTiter-Glo luminescence, 24 h. inhibition, % at 20 µM. 330,000 compounds, 1.3% hits. AID 463212;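 active = growth inhibition of the mutant yeast at or above 50%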;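 also: temperature-sensitive mutant grown at 25 °C; plate controls were DMSO-treated mutant yeast for no effect and medium wells lacking yeast for full effect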
TIM10 inh – growth inhibitors of TIM10 yeast strain; S. cerevisiae TIM10 strain growth, BacTiter-Glo luminescence, 24 h; inhibition, % at 10 µM; 330,000 compounds, 1.4% hits; AID 463195;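 active = inhibition of 40% or more at the single tested concentration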;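 also: wild-type TIM10 isogenic control strain grown at permissive 25 °C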
tim10-1 confirm – confirmation of tim10-1 mutant yeast growth inhibitors; shares compounds with tim10-1 inh; S. cerevisiae tim10-1 ts strain growth, BacTiter-Glo, 24 h; inhibition, % at 20 µM; 7,400 compounds, 56% hits;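 active = inhibition of yeast growth at or above a set limit in either of two repeat tests at 20 µM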;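 also: tim10-1 mutant grown at permissive 25 °C to find synthetic lethal compounds; 0% = DMSO yeast wells and 100% = medium wells without yeast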
tim10 confirm – TIM10 yeast growth inhibition, confirmed; shares compounds with TIM10 inh; S. cerevisiae tim10 strain growth, BacTiter-Glo luminescence, 24 h; inhibition, % at 10 µM; 4,600 compounds, 63% hits; AID 463215;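 active = inhibition of yeast growth at or above a set limit in either of two replicates at 10 µM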;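 also: this counterscreen used the strain with wild-type TIM10; 0% = yeast with DMSO and 100% = medium wells lacking yeast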
tim23-1 conf – confirmation of tim23-1 mutant yeast growth inhibitors. shares compounds with tim23-1 inh. S. cerevisiae tim23-1 growth, BacTiter-Glo luminescence, 24 h. inhibition, % at 20 µM. 4,400 compounds, 83% hits;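 active = inhibition above about 39% in either of two replicate wells at 20 µM, limit read from the data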;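 also: temperature-sensitive tim23-1 mutant grown at 25 °C; 0% = DMSO wells with yeast and 100% = medium wells without yeast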
* hit, by the source's call. The list is not random: actives were taken first. Their share in the collection is about 4.6%.

Screening CC1=Nc2ccccc2/C1=C\c1nc(-c2ccc(C(F)(F)F)cc2)oc1O returned PfHsp90 set2 -17, SKKanGAS inh 12, tim10-1 inh 22, V-ATPase pHluor -2, tim23-1 inh 13 and TIM10 inh 12.
Cc1cccc(NC(=S)NNC(=O)COc2ccc(Cl)cc2Cl)c1 was read as PfHsp90 set2 -22, SKKanGAS inh 0, tim10-1 inh 46*, V-ATPase pHluor 3, tim23-1 inh 52*, TIM10 inh 43*, tim10-1 confirm 32*, tim10 confirm 0 and tim23-1 conf 42*.
CC1CC(C)CN(S(=O)(=O)c2ccc3c(c2)CC(C)N3C(=O)C2CC2)C1 (stereo not drawn) was read as PfHsp90 set2 15, SKKanGAS inh -4, tim10-1 inh 20, V-ATPase pHluor 0, tim23-1 inh 27 and TIM10 inh 12.
`C=CCn1c(SCc2cc(=O)n3ccsc3n2)nc2scc(C3CC3)c2c1=O` gave PfHsp90 set2 44, SKKanGAS inh 9, tim10-1 inh 39, V-ATPase pHluor 4, tim23-1 inh 31 and TIM10 inh 13.
For COc1ccc(-[n+]2c(C)cc(/C=C3\Sc4ccccc4N3C)cc2C)cc1 the results were PfHsp90 set2 -28, SKKanGAS inh 40, tim10-1 inh 77*, V-ATPase pHluor 8, tim23-1 inh 82*, TIM10 inh 66*, tim10-1 confirm 76*, tim10 confirm 67* and tim23-1 conf 84*.
Screening C=CCc1cccc(C=Nc2ccc(Br)cc2)c1O returned PfHsp90 set2 -16, SKKanGAS inh -2, tim10-1 inh 9, V-ATPase pHluor -1, tim23-1 inh 18 and TIM10 inh 4.
CCc1ccc2oc(-c3cc(N)ccc3Cl)nc2c1 was read as PfHsp90 set2 -19, SKKanGAS inh 3, tim10-1 inh 44*, V-ATPase pHluor 9, tim23-1 inh 56*, TIM10 inh 50*, tim10-1 confirm 27, tim10 confirm 23 and tim23-1 conf 47*.
For CC(C)(C)C(=O)OC/C(N)=N/OC(=O)c1ccc(Cl)c(Cl)c1 the results were PfHsp90 set2 6, SKKanGAS inh -8, tim10-1 inh 63*, V-ATPase pHluor 0, tim23-1 inh 84*, TIM10 inh 77*, tim10-1 confirm 42*, tim10 confirm 86* and tim23-1 conf 69*.
`COc1ccc(/C(O)=C2/C(=O)C(=O)N(CCN3CCNCC3)C2c2cccc([N+](=O)[O-])c2)cc1` (stereo not drawn) gave PfHsp90 set2 5, SKKanGAS inh -1, tim10-1 inh 13, V-ATPase pHluor 4, tim23-1 inh 18 and TIM10 inh 0.
`O=C1NCCCc2c1oc1ccc(O)cc21` gave PfHsp90 set2 -10, SKKanGAS inh 1, tim10-1 inh 4, V-ATPase pHluor 5, tim23-1 inh -4 and TIM10 inh -15.
O=C(NC12CC3CC(CC(C3)C1)C2)c1ccccc1 was read as PfHsp90 set2 7, SKKanGAS inh 6, tim10-1 inh 26, V-ATPase pHluor -1, tim23-1 inh 7 and TIM10 inh 8.
COc1cccc(N2CCN(S(=O)(=O)c3ccc4c(c3)NC(=O)CS4)CC2)c1 was read as PfHsp90 set2 -25, SKKanGAS inh 9, tim10-1 inh 2, V-ATPase pHluor 3, tim23-1 inh 1 and TIM10 inh -2.
Screening CC(C)CN(C(=O)C1CSC2(C)CCC(=O)N12)c1c(N)n(Cc2ccccc2)c(=O)[nH]c1=O (stereo not drawn) returned PfHsp90 set2 -8, SKKanGAS inh -4, tim10-1 inh -4, V-ATPase pHluor 2, tim23-1 inh -4 and TIM10 inh -2.
`CC(=O)Nc1ccc(C(=O)CN2C(=O)NC3(CCOc4ccccc43)C2=O)c(F)c1` (stereo not drawn) gave PfHsp90 set2 -6, tim10-1 inh 11, V-ATPase pHluor -5, tim23-1 inh 9 and TIM10 inh 13.
`Cc1sc2ncnc(-n3nnc4ccccc43)c2c1C` gave SKKanGAS inh -5, tim10-1 inh 28, V-ATPase pHluor -1, tim23-1 inh -4 and TIM10 inh -17.
For c1ccc(-c2nc(NC3CCCC3)c3ccccc3n2)cc1 the results were PfHsp90 set2 15, SKKanGAS inh -6, tim10-1 inh 46*, V-ATPase pHluor -2, tim23-1 inh 53*, TIM10 inh 41*, tim10-1 confirm 36*, tim10 confirm 17 and tim23-1 conf 68*.
Cc1nc2c(Br)cc(Br)cc2cc1O was read as PfHsp90 set2 -9, SKKanGAS inh -2, tim10-1 inh 71*, V-ATPase pHluor -11, tim23-1 inh 76*, TIM10 inh 50*, tim10-1 confirm 61*, tim10 confirm 45* and tim23-1 conf 83*.
For N#C/C(=C\c1cccc(Oc2ccccc2)c1)C(=O)N1CCOCC1 the results were PfHsp90 set2 100*, SKKanGAS inh 2, tim10-1 inh 81*, V-ATPase pHluor 0, tim23-1 inh 80*, TIM10 inh 82*, tim10-1 confirm 80*, tim10 confirm 78* and tim23-1 conf 76*.
Screening O=C(ONC1=NCCCCC1)c1cccc([N+](=O)[O-])c1 returned PfHsp90 set2 -6, SKKanGAS inh 7, tim10-1 inh 61*, V-ATPase pHluor 0, tim23-1 inh 78*, TIM10 inh 82*, tim10-1 confirm 38*, tim10 confirm 90* and tim23-1 conf 69*.
Cc1ccc(C)c(Nc2cc(C)nc(-c3ccccc3O)n2)c1 was read as PfHsp90 set2 7, SKKanGAS inh 8, tim10-1 inh 26, V-ATPase pHluor 2, tim23-1 inh 50 and TIM10 inh 39.
For Oc1c(Br)cc(Br)cc1C=NCc1ccccc1 the results were PfHsp90 set2 96*, SKKanGAS inh 28, tim10-1 inh 55*, V-ATPase pHluor -9, tim23-1 inh 85*, TIM10 inh 59*, tim10-1 confirm 39*, tim10 confirm 33* and tim23-1 conf 90*.
`CC(=O)c1sc(Nc2nc3cc4c(cc3s2)OCO4)nc1C` gave SKKanGAS inh 24 and V-ATPase pHluor 0.
For O=c1/c(=C/c2ccco2)sc2nc(-c3ccccc3Br)nn12 the results were PfHsp90 set2 3, tim10-1 inh 45*, V-ATPase pHluor 5, tim23-1 inh 57*, TIM10 inh 64*, tim10-1 confirm 41*, tim10 confirm 51* and tim23-1 conf 45*.
